# Laboratory results: PubChem BioAssay (NCATS)
# Inconclusive results are not listed. A call without a number means that no potency is given here. Calls of active or inactive are those of the source. Unless noted, the call rests on the fitted dose curve; in most records, active means well fitted inhibition curve with a large enough effect; inconclusive means small, poorly fitted or top-dose-only effect; inactive means flat fitted curve, though single readings scatter.
# System: not listed separately
# Assay: Primary qHTS to identify inhibitors of SARS-CoV-2 cell entry (AID 1645846; calls by dose curve; further: nearly all actives have a fitted effect of over 45% in size; further: potency means the concentration at half of the fitted maximal effect)
# Details: SARS-CoV-2 pseudovirus cell entry assay, luminescence; activity change, negative = inhibition: at 57.1 µM (top of the series) unless noted; series mostly up to 57.1 µM
# Method in brief: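 Using luciferase-reporting pseudoviruses carrying Wuhan-Hu-1 spike, the screen tracks entry into stably ACE2-expressing cells over 48 hr. Activity is expressed relative to spike particles versus particles lacking any fusion protein.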
Structure (SMILES),"activity change, negative = inhibition",Potency
Cc1cnc(-c2cc(N3CCN(C(=O)CCS(C)(=O)=O)CC3)ncc2Cl)c(C)c1,-19%,–
O=C(CN1C(=O)C2(CCCC2)NC[C@H]1c1cc(F)cc(F)c1)Nc1ccc2c(c1)C[C@@]1(C2)C(=O)Nc2ncccc21,-13.1%,–
CC1=C(C(=O)Nc2cc3cn[nH]c3cc2F)C(c2ccc(C(F)(F)F)cc2)CC(=O)N1 (configuration not stated),-23.5%,–
O=C(c1cncc(Br)c1)N1CCC(N2CCCC2)CC1,–,inactive
COc1ccc2c(OCc3nnc4ccc(-c5ccccc5)nn34)ccnc2c1,-13.2%,–
c1coc(CNc2ncnc3nc[nH]c23)c1,0.628%,–
CCCCCCCCCCCCCCCC(=O)O[C@H]1[C@@H](O)[C@@H](O)[C@@H]([C@H](NC(=O)[C@@H]2C[C@@H](CCC)CN2C)[C@H](C)Cl)O[C@@H]1SC,–,inactive
CC1CNc2c(cccc2S(=O)(=O)N[C@@H](CCCN=C(N)N)C(=O)N2CC[C@@H](C)C[C@@H]2C(=O)O)C1 (some centres not stated),-11.7%,–
COc1ccc2cc(-c3nc(-c4ccc(S(C)=O)cc4)[nH]c3-c3ccncc3)ccc2c1 (configuration not stated),–,31.6 µM (active)
COC1CCC(C(=O)c2ccc3nc4c(cc3c2)CCCO4)CC1 (configuration not stated),–,inactive
O=C(/C=C/C=C/c1ccc2c(c1)OCO2)N1CCCCC1,-9.28%,–
CC1CCN(c2cc(N3CCN(C)CC3)ccc2NC(=O)c2cc(C#N)c[nH]2)CC1,-17.8%,–
C[C@@H]1C(=O)O[C@H]2CC34[C@H]5C[C@@H](C(C)(C)C)C36[C@H](OC(=O)[C@@H]6O)O[C@@]4(C(=O)O5)[C@]21O (some centres not stated),–,inactive
COc1cc2c(cc1OC)C1CC(=O)C(CC(C)C)CN1CC2 (configuration not stated),-3.6%,–
Cc1ccccc1C(C(=O)NC1CCCCC1)N(C(=O)Cn1ccnc1C)c1cccc(F)c1 (configuration not stated),-3.95%,–
Cc1ccccc1C(C(=O)NC1CCCCC1)N(C(=O)CNc1ccc(C#N)cc1)c1cccc(F)c1 (configuration not stated),1.58%,–

Structure (SMILES),"activity change, negative = inhibition",Potency
O=c1[nH]c(=O)n(C2CCCO2)cc1F (configuration not stated),-6.03%,–
O=C(CCN1CCN(C(=O)OCc2cc(Cl)cc(Cl)c2)CC1)c1ccc2[nH]c(=O)oc2c1,-26.2%,–
O=C(Nc1nc2ccccc2n1CCN1CCOCC1)c1cccc([N+](=O)[O-])c1,-0.348%,–
O=C(NC1CCOCC1)c1ccc(-c2cc(-c3cn[nH]c3-c3ccccn3)ccn2)cc1,-3.94%,–
CC(Cc1ccc(O)c(O)c1)(NN)C(=O)O (configuration not stated),-34.1%,–
O=C(O)C1CCCN(CCC=C(c2ccccc2)c2ccccc2)C1 (configuration not stated),-1.36%,–
COc1ccc([C@@H]2CNC(=O)C2)cc1OC1CCCC1,2.39%,–
Cc1cc(NC(=O)Nc2ccc(N(C)C)cc2)c2cc(F)cc(F)c2n1,-12.4% [at 27.1 µM],–
Cc1ccccc1-n1c(Cn2nc(-c3cccc(O)c3)c3c(N)ncnc32)nc2cccc(C)c2c1=O,-14.4%,–
Cc1cc(O)c2c(c1)C(=O)c1cccc(O)c1C2=O,-17%,–
O=C1CCC[C@@H]2[C@H]3CCC[N+]4([O-])CCC[C@@H](CN12)[C@@H]34 (some centres not stated),-3.17%,–
OC[C@H]1OC(O)C[C@@H](O)[C@H]1O (some centres not stated),-3.07%,–
Cc1ccc(CN2CCNCC2)cc1NC(=O)CNc1ccc(F)c(F)c1,–,inactive
Cc1cc(O)c2c(c1)C(=O)c1cc(O)cc(O)c1C2=O,3.76%,–
CC(C(C)N1CC(=O)NC(=O)C1)N1CC(=O)NC(=O)C1 (configuration not stated),-28.5%,–
Nc1[nH]nc2nnc(-c3c(-c4ccccc4)nn4ccccc34)cc12,-11.3%,–

# System: CRL-7250
# Assay: qHTS assay to identify novel small-molecules to repurpose for Merkel cell carcinoma treatment (AID 1296009); further: nearly all actives have a fitted effect of over 60% in size
# Details: MCC and control cell lines, CellTiter-Glo viability, 72 h; series mostly up to 92 µM
# Method in brief: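 Luminescence from CellTiter-Glo, read 10 min after addition at room temperature, reported viability following a 72 hr, 37 degree celsius treatment with NPC or MIPE compounds in titration; values normalized to plate controls.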
row,Structure (SMILES),Potency
1,Cc1cnc(-c2cc(N3CCN(C(=O)CCS(C)(=O)=O)CC3)ncc2Cl)c(C)c1,inactive
2,O=C(CN1C(=O)C2(CCCC2)NC[C@H]1c1cc(F)cc(F)c1)Nc1ccc2c(c1)C[C@@]1(C2)C(=O)Nc2ncccc21,inactive
3,CC1=C(C(=O)Nc2cc3cn[nH]c3cc2F)C(c2ccc(C(F)(F)F)cc2)CC(=O)N1 (configuration not stated),inactive
4,O=C(c1cncc(Br)c1)N1CCC(N2CCCC2)CC1,inactive
5,COc1ccc2c(OCc3nnc4ccc(-c5ccccc5)nn34)ccnc2c1,inactive
6,c1coc(CNc2ncnc3nc[nH]c23)c1,inactive
7,CCCCCCCCCCCCCCCC(=O)O[C@H]1[C@@H](O)[C@@H](O)[C@@H]([C@H](NC(=O)[C@@H]2C[C@@H](CCC)CN2C)[C@H](C)Cl)O[C@@H]1SC,inactive
8,CC1CNc2c(cccc2S(=O)(=O)N[C@@H](CCCN=C(N)N)C(=O)N2CC[C@@H](C)C[C@@H]2C(=O)O)C1 (some centres not stated),inactive
9,COc1ccc2cc(-c3nc(-c4ccc(S(C)=O)cc4)[nH]c3-c3ccncc3)ccc2c1 (configuration not stated),inactive
10,CC1COC2(CCN(c3nc(=O)c4cc(C(F)(F)F)cc([N+](=O)[O-])c4s3)CC2)O1 (configuration not stated),inactive
11,COC1CCC(C(=O)c2ccc3nc4c(cc3c2)CCCO4)CC1 (configuration not stated),inactive
12,O=C(/C=C/C=C/c1ccc2c(c1)OCO2)N1CCCCC1,inactive
13,CC1CCN(c2cc(N3CCN(C)CC3)ccc2NC(=O)c2cc(C#N)c[nH]2)CC1,inactive
14,C[C@@H]1C(=O)O[C@H]2CC34[C@H]5C[C@@H](C(C)(C)C)C36[C@H](OC(=O)[C@@H]6O)O[C@@]4(C(=O)O5)[C@]21O (some centres not stated),inactive
15,COc1cc2c(cc1OC)C1CC(=O)C(CC(C)C)CN1CC2 (configuration not stated),inactive
16,O=[N+]([O-])c1ccc(-c2nc(-c3ccc(F)cc3)c(-c3ccncc3)[nH]2)cc1,inactive
17,COc1ccc2cc([S+]([O-])Cc3ncc(C)c(OC)c3C)nc2c1,inactive
18,Cc1ccccc1C(C(=O)NC1CCCCC1)N(C(=O)Cn1ccnc1C)c1cccc(F)c1 (configuration not stated),inactive
19,Cc1ccccc1C(C(=O)NC1CCCCC1)N(C(=O)CNc1ccc(C#N)cc1)c1cccc(F)c1 (configuration not stated),inactive
20,O=c1[nH]c(=O)n(C2CCCO2)cc1F (configuration not stated),inactive

row,Structure (SMILES),Potency
1,O=C(CCN1CCN(C(=O)OCc2cc(Cl)cc(Cl)c2)CC1)c1ccc2[nH]c(=O)oc2c1,inactive
2,O=C(Nc1nc2ccccc2n1CCN1CCOCC1)c1cccc([N+](=O)[O-])c1,inactive
3,O=C(NC1CCOCC1)c1ccc(-c2cc(-c3cn[nH]c3-c3ccccn3)ccn2)cc1,inactive
4,CC(C)N(CC[C@H](c1ccccc1)c1cc(CO)ccc1O)C(C)C,inactive
5,CC(Cc1ccc(O)c(O)c1)(NN)C(=O)O (configuration not stated),inactive
6,O=C(O)C1CCCN(CCC=C(c2ccccc2)c2ccccc2)C1 (configuration not stated),inactive
7,COc1ccc([C@@H]2CNC(=O)C2)cc1OC1CCCC1,inactive
8,Cc1cc(NC(=O)Nc2ccc(N(C)C)cc2)c2cc(F)cc(F)c2n1,inactive
9,Cc1ccccc1-n1c(Cn2nc(-c3cccc(O)c3)c3c(N)ncnc32)nc2cccc(C)c2c1=O,inactive
10,Cc1ccc(O)c(C(CCN(C(C)C)C(C)C)c2ccccc2)c1 (configuration not stated),inactive
11,Cc1cc(O)c2c(c1)C(=O)c1cccc(O)c1C2=O,inactive
12,COc1ccccc1N1CCN(CCN(C(=O)C2CCCCC2)c2ccccn2)CC1,inactive
13,O=C1CCC[C@@H]2[C@H]3CCC[N+]4([O-])CCC[C@@H](CN12)[C@@H]34 (some centres not stated),inactive
14,OC[C@H]1OC(O)C[C@@H](O)[C@H]1O (some centres not stated),inactive
15,Cc1ccc(CN2CCNCC2)cc1NC(=O)CNc1ccc(F)c(F)c1,inactive
16,Cc1cc(O)c2c(c1)C(=O)c1cc(O)cc(O)c1C2=O,inactive
17,COc1cc(O)c2c(c1)C(=O)c1cc(C)cc(O)c1C2=O,inactive
18,CC(C(C)N1CC(=O)NC(=O)C1)N1CC(=O)NC(=O)C1 (configuration not stated),inactive
19,CCN1CCCC1CNC(=O)c1cc(S(N)(=O)=O)ccc1OC (configuration not stated),inactive
20,Nc1[nH]nc2nnc(-c3c(-c4ccccc4)nn4ccccc34)cc12,inactive
